Source: ChEMBL document CHEMBL3988442, “University of Dundee, Small-Polar-MMV Screening Library” (2021)
Hit rate of the full screen: of about 48,000 compounds, about 13,000 (27%) showed an effect of 50% or more. The list shows a part of the results.

system: Wolbachia pipientis; test: Anti-Wolbachia Cell-Based Screen; format: functional; set-up: scale not given: in the data most compounds retested in dose-response had high values; details: 5 µM

Structure (SMILES)	Percent Effect [%]
CCC(=O)N1C[C@@H](C(=O)NC)[C@H](c2ccnc(N3CCCC3)n2)C1.Cl	103.8
CC(=O)N1C[C@H]2CCCN(Cc3ccc(C)o3)[C@H]2C1.O=C(O)C(F)(F)F	-21.55
CC(=O)c1ccccc1C(=O)NCC1(CO)CC1	-16.93
CCS(=O)(=O)N1CCO[C@H]2[C@H](OCCCn3cccn3)CC[C@@H]21.O=C(O)C(F)(F)F	3.946
Cc1cc(CNC(=O)N2CCCN(Cc3ccccc3)CC2)no1	3.243
O=C1N(CCO)CCCC12CCN(Cc1noc(C3CCCC3)n1)C2 (stereo not given)	-14.7
CC1(C(=O)N2CCSCC2)CNCCO1 (stereo not given)	81.85
CC1CN(c2cc(CNCc3cccc4c3OCCO4)ccn2)CCO1 (stereo not given)	-31.92
CC(=O)N[C@@H]1CN(C(=O)CC2CCOCC2)C[C@H]1O	144.5
CN1CCN(Cc2ccccc2CNC(=O)c2cc(Br)ccc2F)CC1	-18.53
COc1ccc(C(=O)O)c(OCC(=O)NC(C)c2ccccc2)c1 (stereo not given)	-11.95
COCC(C)NC(=O)N(C)Cc1cc(C)on1 (stereo not given)	-2.25
COc1ccc(CC(=O)N2CCCC(Cn3cc(CN)nn3)C2)cc1 (stereo not given)	-29.22
CC(=O)N1CCC(Cc2nccnc2-c2ccnn2C)CC1	105.5
CC(=O)c1cc(CN2C[C@@H](CN3CCC(O)CC3)[C@@H](CO)C2)n(C)c1	12.27
CC(c1ccco1)N(C)C(=O)NCCOc1ccc(C#N)cc1 (stereo not given)	99.5
COc1ccc(Br)cc1CN(C)c1nc2c(cnn2C)c(=O)[nH]1	-19.59
N#Cc1ccccc1N1CCN(CCC(=O)N2CCOCC2)CC1	8.66
CO[C@H]1C[C@@H](O)C12CCN(C(=O)CCCOc1ccccc1)CC2	97.53
Cc1cccnc1CN(C)CC1(O)CCCN(CC2CCCCC2)C1=O (stereo not given)	93.19
Cc1cnn(C2CN(c3nc(C)cc(N(C)C)n3)C2)c1	-14.5
CC(=O)Nc1nc(C(=O)N2CCCCC2Cn2cccn2)cs1 (stereo not given)	109.7

Structure (SMILES)	Percent Effect [%]
CC(C)CCC(=O)N1CC[C@@H]2[C@H](CC1)N(S(C)(=O)=O)CCS2(=O)=O	94.59
COCCNS(=O)(=O)c1ccc(Cl)c(C(=O)N(C)Cc2sccc2C)c1	1.059
NS(=O)(=O)c1cnn(-c2ccc(NC(=O)C3CCCCC3)cn2)c1	-15.76
Cc1ccsc1CNC(=O)NC(C)c1ccc2c(c1)CCC(=O)N2 (stereo not given)	96.96
Cc1csc(N2CCCN(Cc3ccn(C)c(=O)c3)CC2)n1	2.494
Cc1ccc2c(c1)OC(C)CN2C(=O)Cc1ccc(C)nc1 (stereo not given)	-1.859
Cc1[nH]c2c(C)ccc(C)c2c1CC(=O)NCc1csc(N(C)C)n1	-37.05
c1ccc(-c2nc(CCNCc3ccccn3)co2)cc1	85.74
O=C1O[C@@H]2CN(S(=O)(=O)N3CCCC3)C[C@@H]2N1CCc1cccc(Cl)c1	9.806
Cc1cnn(-c2cncc(C(N)=O)c2)c1	-7.115
c1ccc(Oc2ncccc2CNCc2ccccn2)cc1	6.646
Cc1nc(CNCC2Cn3nncc3CO2)cs1.O=C(O)C(F)(F)F (stereo not given)	95.04
CCn1ncc2c1CCCC2NCc1csc(C(C)C)n1 (stereo not given)	-1.873
CC(CO)(NC(=O)Nc1nncs1)C1CCCCC1 (stereo not given)	-9.276
CCOc1cccc(NC(=O)c2cc[nH]n2)n1	87.66
Cc1ccc2c(c1)SCC(=O)N2CC(=O)N1CCCC1c1cc(C)on1 (stereo not given)	-2.59
CC(C)[C@H]1CN(C2Cc3ccccc3C2)C[C@@H]1NS(C)(=O)=O	7.531
O=C(NCc1cnc2n1CCN(Cc1nccs1)C2)c1ccno1.O=C(O)C(F)(F)F	-12.49
Cc1cccc(OC2CCN(C(=O)NCc3cc[nH]n3)CC2)c1C	-1.831
Cl.NCCC(=O)Nc1ccc(-c2ccccc2)cc1	116.3
O=C(Cn1ccc2ccccc21)N1CCC(Oc2cnccn2)CC1	0.2299
Cc1occc1C(=O)NCC(=O)N1CCC(COc2ccccc2)CC1	1.262

Structure (SMILES)	Percent Effect [%]
CNS(=O)(=O)c1cccc(C(C)NCc2ccsc2)c1 (stereo not given)	-13.31
CC(C)c1cc(NC2CCN(C(=O)N3CCCC3)CC2)ncn1	-23.56
CSCc1ccc(CNC2CCCN(c3ccc(C)nn3)C2)o1 (stereo not given)	95.39
CCCN(Cc1cnn(C)c1)CC1CCCN(S(C)(=O)=O)C1 (stereo not given)	-6.058
CS(=O)(=O)N1CCC2(CC1)CC(NCc1ccco1)c1ccccc12.O=C(O)C(F)(F)F (stereo not given)	91.69
Cc1ccc(CCC(=O)N2CCOCC2)cc1Cl	-2.511
Cc1[nH]/c(=N\C(=O)c2csc(NCC(C)C)n2)sc1C	1.657
CCC(CNC(=O)c1nc(=O)[nH][nH]1)Oc1cccc(F)c1 (stereo not given)	12.08
COCCNc1nc(C)nc2c1CCN(C[C@H]1CC[C@@H](N)CC1)CC2	85.9
CC1c2ncc(COCC3CCCC3)n2CCN1S(=O)(=O)N(C)C (stereo not given)	-21.16
Cc1nnc(NCC2(c3ccccc3)CC2)c(C#N)c1C	14.48
O=C(CC1CCCC1)N1CCCC1c1ccc(CN2CCOCC2)cn1 (stereo not given)	123.2
CN1CCCC[C@@H]2[C@H]1[C@@H](c1ccccc1)CCN2C(=O)c1ccccc1	-7.424
CC(C)(CN1CCCC1)CN1CCC(Cn2cc(C3CC3)nn2)CC1	12.62
CCOc1ccc(CN2C(=O)CC3(CCCC3)C2=O)nc1	-27.44
Cc1ccc(CN2C[C@H]3C[C@H](C(=O)NCC4CC4)N(C)[C@H]3C2)o1	105.7
c1csc(CN2CCC3(CC2)COCCN3CC2CC2)n1	-11.56
Cn1ncc2c(N[C@H]3CCCC[C@@H]3O)nc(C(C)(C)C)nc21	2.356
CC(C)=CCC1(CO)CCCN(S(C)(=O)=O)C1 (stereo not given)	-9.202
O=C(c1ccc(F)c(F)c1)N1CCCSCC1CN1CCCC1 (stereo not given)	1.047
COCC1CN(Cc2ccc(C)o2)Cc2cnn(CC3CCOCC3)c21.O=C(O)C(F)(F)F.O=C(O)C(F)(F)F (stereo not given)	3.505
